Dicer inh – blocks human Dicer maturation of pre-miR-21; Q9UPY3; cat-ELCCA pre-miR-21 Dicer processing, chemiluminescence; stronger effect = higher value; z-score at 25 µM; 47,000 tested, 6% active; AID 1347074; in the data active = z-score above about 3, passing the limit was not always enough;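 note: plate controls were vehicle for no effect and no enzyme for full effect; higher signal means more uncleaved substrate so more Dicer inhibition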
Target sequence (Q9UPY3 whole entry, looked up): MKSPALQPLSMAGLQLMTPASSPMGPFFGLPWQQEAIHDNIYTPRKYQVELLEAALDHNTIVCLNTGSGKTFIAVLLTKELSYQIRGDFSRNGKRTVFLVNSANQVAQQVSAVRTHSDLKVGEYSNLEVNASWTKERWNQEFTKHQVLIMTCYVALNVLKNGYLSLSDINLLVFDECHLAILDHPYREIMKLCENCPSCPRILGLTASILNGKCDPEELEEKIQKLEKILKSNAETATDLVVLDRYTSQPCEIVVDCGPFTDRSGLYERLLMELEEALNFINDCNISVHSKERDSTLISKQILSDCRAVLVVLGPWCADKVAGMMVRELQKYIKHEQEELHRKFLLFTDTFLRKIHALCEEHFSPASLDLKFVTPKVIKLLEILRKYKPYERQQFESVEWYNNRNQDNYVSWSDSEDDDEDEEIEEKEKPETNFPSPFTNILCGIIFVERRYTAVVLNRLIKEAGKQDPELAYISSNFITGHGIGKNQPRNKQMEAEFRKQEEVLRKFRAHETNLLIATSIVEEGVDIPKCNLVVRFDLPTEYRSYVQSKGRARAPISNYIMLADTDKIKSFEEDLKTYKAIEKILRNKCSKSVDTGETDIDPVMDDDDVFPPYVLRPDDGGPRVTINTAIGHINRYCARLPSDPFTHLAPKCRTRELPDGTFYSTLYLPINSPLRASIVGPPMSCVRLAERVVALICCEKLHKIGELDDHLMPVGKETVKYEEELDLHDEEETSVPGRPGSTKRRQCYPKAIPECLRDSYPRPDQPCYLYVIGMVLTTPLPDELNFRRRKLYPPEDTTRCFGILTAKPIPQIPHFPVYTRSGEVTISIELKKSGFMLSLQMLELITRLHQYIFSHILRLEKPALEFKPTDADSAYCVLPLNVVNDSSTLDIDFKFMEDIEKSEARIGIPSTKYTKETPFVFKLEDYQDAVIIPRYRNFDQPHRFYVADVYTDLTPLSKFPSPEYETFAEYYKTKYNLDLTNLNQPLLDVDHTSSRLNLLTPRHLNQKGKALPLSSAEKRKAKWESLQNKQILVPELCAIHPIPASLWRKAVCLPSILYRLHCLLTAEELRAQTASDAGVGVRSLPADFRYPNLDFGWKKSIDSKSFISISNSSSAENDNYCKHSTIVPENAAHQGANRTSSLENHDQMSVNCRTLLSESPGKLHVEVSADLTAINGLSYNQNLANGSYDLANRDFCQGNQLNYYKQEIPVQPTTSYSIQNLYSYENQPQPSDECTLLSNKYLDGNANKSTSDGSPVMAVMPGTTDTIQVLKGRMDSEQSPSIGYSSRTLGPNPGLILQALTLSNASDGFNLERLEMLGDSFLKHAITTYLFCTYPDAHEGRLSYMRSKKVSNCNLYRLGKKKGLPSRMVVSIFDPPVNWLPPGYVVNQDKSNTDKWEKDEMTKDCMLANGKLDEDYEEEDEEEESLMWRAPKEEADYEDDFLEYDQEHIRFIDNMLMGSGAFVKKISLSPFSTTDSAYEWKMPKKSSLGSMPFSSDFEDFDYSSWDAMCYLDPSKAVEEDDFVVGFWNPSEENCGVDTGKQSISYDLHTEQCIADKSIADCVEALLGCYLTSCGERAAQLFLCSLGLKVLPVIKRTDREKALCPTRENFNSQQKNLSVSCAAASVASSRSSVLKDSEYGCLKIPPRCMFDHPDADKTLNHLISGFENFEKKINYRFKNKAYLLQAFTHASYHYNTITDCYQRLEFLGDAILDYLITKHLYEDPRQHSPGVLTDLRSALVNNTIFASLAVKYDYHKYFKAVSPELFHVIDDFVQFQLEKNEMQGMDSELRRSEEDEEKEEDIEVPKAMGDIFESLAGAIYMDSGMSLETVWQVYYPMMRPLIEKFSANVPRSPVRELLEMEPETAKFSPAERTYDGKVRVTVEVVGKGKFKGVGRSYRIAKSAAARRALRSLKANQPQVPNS
Starred values were filed as active, the others as inactive. This excerpt belongs to a sample that is enriched for hits.

SMILES	Dicer inh
COc1cc(C)nc2nc(SC)nn12	-0.31
CN(NC1OC(=O)c2ccccc21)c1ccccc1[N+](=O)[O-] (centres undefined)	3.2*
Nc1ccc(CCc2nc3ccccc3[nH]2)cc1	6.5*
Cc1ccc(Cn2cccc(C(F)(F)F)c2=O)cc1	0.57
COc1ccccc1CNc1ncc(-c2cccc(Br)c2)n1C	-0.18
O=C1C=C(NCCc2ccccc2)CC(c2ccco2)C1 (centres undefined)	5.7*
Nc1c(Cl)cc(-c2noc(-c3cccs3)n2)cc1Cl	-1.8
COC(=O)CN1C(=O)C(=O)c2ccccc21	-1.6
N#CCCN(CCc1ccccn1)C(=S)Nc1cc(C(F)(F)F)cc(C(F)(F)F)c1	-1.8
COC(=O)C1=C(C)Nc2nc3ccccc3n2C1c1ccccc1C (centres undefined)	-2.6
O=C(Cc1ccccc1F)Nc1nnc(C2CC2)s1	2.4
O=C(CSC(=S)NNc1ccccc1)c1ccc(Cl)cc1	3.1*
COc1ccccc1OCC(=O)N(Cc1cccs1)C1CCS(=O)(=O)C1 (centres undefined)	0.96
COc1ccccc1N1CCN(CC(C)Nc2ccccn2)CC1 (centres undefined)	2.3
COC(=O)Nc1c(-c2ccccc2)nc2ccccn12	-0.09
CCN(CC)C(=S)SSC(=S)N(CC)CC	0.98
O=C(Nc1cccc([N+](=O)[O-])c1)c1ccccc1	1.2
O=C1C2=C(NC(=S)NC2c2ccc([N+](=O)[O-])cc2)c2ccccc21 (centres undefined)	-0.62
O=c1[nH]c2ccc(NCc3ccc4c(c3)OCO4)cc2[nH]1	-0.48
Cc1cc(C)nc(Nc2n[nH]c(Cc3ccccc3)n2)n1	0.13
Cc1ccc(S(=O)(=O)NC2CCSC2=O)cc1 (centres undefined)	1.2
COc1ccc(C(=O)c2c(N)sc3c2CCN(C(=O)OC(C)(C)C)C3)cc1	-2.3
COc1ccc(OCCCC(=O)Nc2nc3ccc(S(C)(=O)=O)cc3s2)cc1	-2.4
CCOc1c(Nc2cccc(OC)c2)c(=O)c1=O	-0.58
CC(=O)NC(Nc1ccccc1C)(C(F)(F)F)C(F)(F)F	-0.14
SMILES	Dicer inh
c1ccc2c(c1)c1ccccc1c1nn3nnnc3nc21	-0.47
Cc1occc1-c1nnc(SCC(=O)O)o1	3.4*
CCNCC(=O)Nc1c(C)cccc1C	1.8
Cc1nc(N2CCN(c3ccccc3)CC2)nc2c1C(=O)CC(C)C2 (centres undefined)	0.21
O=C(CSc1nnc2ccccn12)Nc1cccc(-c2nc3ccccc3s2)c1	-1.3
CC1CN(c2nc3ccccc3nc2SCC(=O)N2CCOCC2)CC(C)O1 (centres undefined)	1.1
O=C(NNC(=S)NC12CC3CC(CC(C3)C1)C2)c1cccnc1	-0.32
CC(=O)Nc1ccc(S(=O)(=O)N2CCCN(c3c(Cl)cncc3Cl)CC2)cc1Cl	1.9
CSc1ccc(CN2CCN(CC3CC=CCC3)CC2)cc1 (centres undefined)	1.2
C1CCC(C(CC2CCCCN2)C2CCCCC2)CC1 (centres undefined)	-0.34
c1ccc(-c2cc3ccccc3[nH]2)cc1	-0.6
CCOC(=O)c1c(NC(=O)c2nc3nc(C)cc(C(F)F)n3n2)sc2c1CCC(C)C2 (centres undefined)	-0.17
c1ccc(CN2CCN(Cc3c[nH]c4ccccc34)CC2)cc1	6.9*
Cc1coc(C)c1C(=O)CC1(O)C(=O)N(CCc2ccccc2)c2ccc(Br)cc21 (centres undefined)	-0.43
CC12c3ccccc3C(c3ccccc31)C1C(=O)N(c3ccccc3)C(=O)C12 (centres undefined)	0.7
COC(=O)c1cc(Cl)ccc1Oc1ccc([N+](=O)[O-])c(Oc2ccc(Cl)cc2C(=O)OC)n1	-0.75
Cc1ccc(-c2nn3c(C)nnc3s2)cc1NC(=O)c1ccco1	2.6
COc1ccc2c(c1)c(=O)oc1c(C)c3occ(-c4ccc(F)cc4)c3cc12	-0.64
c1ccc(CSc2n[nH]c(-c3ccccc3)n2)cc1	-0.28
O=C(CSc1ssc(=S)c1-c1ccccc1)c1ccccc1	-2.2
CCn1c(C(C)Oc2ccc(Cl)cc2)n[nH]c1=S (centres undefined)	-6.2
O=c1oc2ccccc2n1-c1nc2ccccc2o1	5.6*
CCN(CC)c1ncnc2c1sc1nc(C)cc(C)c12	2.1
O=C(COC(=O)c1cc2ccccc2cc1OC(=O)c1ccc(Cl)cc1)c1ccccc1	-0.71
COc1ccc(S(=O)(=O)N2CCN(c3ccccc3)CC2)c2ccccc12	0.17
SMILES	Dicer inh
Cn1c2c(c(=O)n(C)c1=O)CN(C1CC1)CN2	-1.8
O=C(NCC1CCCO1)C1CC(c2cccc(Br)c2)=NO1 (centres undefined)	-0.95
N#CC1=C2N=C(N)c3ccccc3N2C2=C(C(=O)CC(c3ccccc3)C2)C1c1ccc2c(c1)OCO2 (centres undefined)	3.4*
Cc1ccc(S(=O)(=O)NC(C)c2ccccc2)cc1-c1nnc2c3ccccc3c(C)nn12 (centres undefined)	0.34
S=C(N/N=C/C=C/c1ccccc1)NC1CC2CC1C1C=CCC21 (centres undefined)	0.15
COc1ccc(OC)c2c(=O)cc(C(=O)O)[nH]c12	-0.65
O=C(c1nn2c(C(F)(F)F)cc(-c3ccccc3)nc2c1Br)N1CCOCC1	-0.52
CCN(CC)c1ccc(C2Nc3ccccc3-c3cc(C)nn32)cc1 (centres undefined)	3.3*
O=c1c(Cc2ccccc2)c(O)c2cccc3c2n1CCC3	-1
CC(C)(C)c1ccc(Oc2c(C(F)(F)F)oc3cc(O)ccc3c2=O)cc1	-0.26
CC(C)(C)OC(=O)N[C@@H](CCCN=C(N)N)C(=O)O	-0.72
Cc1ccn2c(-c3csc(Nc4ccc(S(=O)(=O)Nc5cc(C)on5)cc4)n3)c(C)nc2c1	2.7
Cc1nc(C(F)(F)F)ccc1C(=O)N1CCSCC1	-0.12
CCS(=O)(=O)N1CCN(Cc2c[nH]c3ccccc23)CC1	3.5*
CC(C)(C)OC(=O)N[C@@H](Cc1ccccc1)C(=O)OCc1ccc(CC(=O)O)cc1	0.83
CC(CC(=O)O)CC(=O)Nc1nncs1 (centres undefined)	-2.2
CCn1cnc2cc(NCc3ccco3)ccc21	1.6
Cc1ccc(S(=O)(=O)NC(=O)NC2CCN(c3nccc(C(F)(F)F)n3)CC2)cc1	-0.94
Cc1[nH]nc(-c2ccc(O)c(C)c2O)c1Oc1ccccc1	3.1*
COc1ccc(-c2c(C)nn3c(N)c(-c4ccc(Cl)cc4)cnc23)cc1OC	5.5
CCOC(=O)c1c(NC(=O)c2ccc(C(C)(C)C)cc2)nc(SC)n1-c1ccccc1OC	-0.77
CC(C)(C)c1ccc(S(=O)(=O)Nc2ccc(O)c(Cl)c2)cc1	2.3
CCOC(=O)C1=C(N)Oc2cc(O)ccc2C1c1ccc(F)cc1F (centres undefined)	0.45
C=CCn1c(=O)c(C(=O)Nc2cccc(O)c2)c(O)c2ccccc21	11*
Cc1cc(C(F)(F)F)cc(S(=O)(=O)CCOC(=O)c2cccc(Cl)c2)n1	-0.32
CSc1nc(C=Nc2cccc(Cl)c2)c(O)n1Cc1cccc(Cl)c1	1.6
CCCCn1c(SCC(=O)c2ccccc2)nc2c1c(=O)[nH]c(=O)n2C	-0.38
O=S(=O)(NCc1cccnc1)c1ccc(Br)cc1	0.47
CC(=O)n1c(-c2ccc(C)cc2)cc(-c2ccc(C)cc2)c(C#N)c1=O	3.4*
CCc1nnc(NC(=O)c2ccccc2O)s1	4.2*

High-throughput results deposited in PubChem BioAssay by Center for Chemical Genomics, University of Michigan.
